About 79,000 compounds went through this panel and 15% of them were active in at least one assay; those are over-represented in the sample as a whole. Unmarked numbers belong to inactive results. Active and inactive are the calls of the source. Rule as the data show it: active = growth inhibition above about 70%; inactive = the rest.
What was measured:
[1] = NCI Yeast Anticancer Drug Screen. Data for the wt1 strain (AID 149);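 also: 0% = growth of vehicle-treated wt1 cultures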; conditions: S. cerevisiae wt1 strain (SPY 50644) growth inhibition, active compounds read high
In short: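 The wt1 strain was treated with compounds, and growth was compared with vehicle-treated cultures to give inhibition.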

[2] = NCI Yeast Anticancer Drug Screen. Data for the rad50EPP+ strain (AID 151);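 also: 0% = growth of vehicle-treated control cultures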; conditions: S. cerevisiae rad50 mutant strain, active compounds read high
In short: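 Growth inhibition read against vehicle controls in rad50EPP+ yeast, a strain altered in DNA damage repair, after compound exposure.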

[3] = NCI Yeast Anticancer Drug Screen. Data for the mgt1 strain (AID 153); conditions: S. cerevisiae mgt1 mutant growth inhibition, active compounds read high
In short: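 mgt1 yeast grown with test compound; read-out is growth inhibition versus vehicle-treated cultures.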

[4] = NCI Yeast Anticancer Drug Screen. Data for the rad50 strain (AID 155);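 also: 0% = growth of vehicle-only cultures of the same strain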; conditions: S. cerevisiae rad50 strain growth inhibition, active compounds read high
In short: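 Cells are treated with compound, grown, and their growth is then scored against vehicle-only cultures of the same repair-deficient yeast strain.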

[5] = NCI Yeast Anticancer Drug Screen. Data for the mec2-1 strain (AID 157); conditions: S. cerevisiae mec2-1 strain, active compounds read high
In short: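 Yeast mec2-1 mutant treated with compound. Readout: growth inhibition vs vehicle controls.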

[6] = NCI Yeast Anticancer Drug Screen. Data for the rad14 strain (AID 159);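 also: 0% = growth of vehicle-treated control cultures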; conditions: S. cerevisiae rad14 strain growth inhibition, active compounds read high
In short: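 Readout: yeast growth inhibition, referenced to vehicle-only cultures. Strain bears a defined alteration in DNA damage repair.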

[7] = NCI Yeast Anticancer Drug Screen. Data for the sgs1 mgt1 strain (AID 161);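 also: 0% = growth of cultures given vehicle only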; conditions: S. cerevisiae sgs1 mgt1 strain, active compounds read high
In short: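 Inhibition of yeast growth, normalised to vehicle-treated controls, is reported for a strain bearing genetic alterations in DNA damage repair.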

[8] = NCI Yeast Anticancer Drug Screen. Data for the CLN2oe strain (AID 163);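 also: 0% = growth of vehicle-only control cultures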; conditions: S. cerevisiae CLN2oe strain, active compounds read high
In short: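 Read-out: yeast growth inhibition, expressed relative to vehicle-only controls. The strain bears an engineered cell-cycle alteration.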

[9] = NCI Yeast Anticancer Drug Screen. Data for the cln2 rad14 strain (AID 165);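 also: 0% = growth equal to vehicle treated cultures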; conditions: S. cerevisiae cln2 rad14 strain, active compounds read high
In short: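 cln2 rad14 yeast strain; compound exposure; growth inhibition read vs vehicle controls.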

[10] = NCI Yeast Anticancer Drug Screen. Data for the bub3 strain (AID 167); conditions: S. cerevisiae bub3 mutant strain, active compounds read high
In short: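 Part of a panel of yeast mutants defective in DNA damage repair or cell cycle regulation. Each strain is grown with compound, and inhibition is calculated relative to solvent-treated cultures.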

[11] = NCI Yeast Anticancer Drug Screen. Data for the wt2 strain (AID 169);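 also: 0% = growth of vehicle-treated yeast cultures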; conditions: S. cerevisiae wt2 strain growth inhibition, active compounds read high
In short: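 Read-out: growth inhibition versus vehicle-treated control cultures after compound exposure of the yeast strain.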

[12] = NCI Yeast Anticancer Drug Screen. Data for the mlh1 strain (AID 171);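 also: 0% = growth of vehicle-treated control cultures of the same strain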; conditions: S. cerevisiae mlh1 strain growth inhibition, active compounds read high
In short: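 Read-out: growth inhibition versus vehicle controls. Strain: engineered yeast with a defined DNA repair or cell cycle defect, compound-treated.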

[13] = NCI Yeast Anticancer Drug Screen. Data for the sgs1 strain (AID 173);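 also: 0% = growth of vehicle-only control cultures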; conditions: S. cerevisiae sgs1 mutant, active compounds read high
In short: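 Read-out: yeast growth inhibition relative to vehicle controls, following compound exposure of a strain with a defined DNA repair/cell cycle alteration.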

[14] = NCI Yeast Anticancer Drug Screen. Data for the mlh1 rad18 strain (AID 175); conditions: S. cerevisiae mlh1 rad18 strain growth inhibition, active compounds read high
In short: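 Yeast w/ defined DNA-repair lesions; compound exposure; growth vs vehicle controls → % inhibition.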

[15] = NCI Yeast Anticancer Drug Screen. Data for the rad18 strain (AID 177); conditions: S. cerevisiae rad18 mutant growth inhibition, active compounds read high
In short: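 Readout: growth inhibition vs vehicle controls. Cells: genetically altered yeast strain, DNA repair defect.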

[16] = NCI Yeast Anticancer Drug Screen. Data for the rad52 strain (AID 147);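 also: 0% = growth of vehicle-treated control cultures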; conditions: S. cerevisiae rad52 mutant growth inhibition, active compounds read high
In short: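 Read-out: growth inhibition versus vehicle-treated controls. Cells were a DNA repair-deficient yeast strain treated with compounds.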

[17] = at 5.0 µM (retest, dose inferred, filed as 0.5)
[18] = at 50.0 µM (retest, dose inferred, filed as 5.0)

## CN(C)c1ccc(C(C#N)=C(C#N)C#N)cc1
[1]; at 1.2 µM
  growth inhibition: -6%
[1]; at 3.7 µM
  growth inhibition: -5%
[1]; at 11.0 µM
  growth inhibition: -6%
[1]; at 33.0 µM
  growth inhibition: -4%
[1]; at 100.0 µM
  growth inhibition: 12%
[2]; at 1.2 µM
  growth inhibition: 1%
[2]; at 3.7 µM
  growth inhibition: 3%
[2]; at 11.0 µM
  growth inhibition: 7%
[2]; at 33.0 µM
  growth inhibition: 15%
[2]; at 100.0 µM
  growth inhibition: 50%
[3]; at 1.2 µM
  growth inhibition: -3%
[3]; at 3.7 µM
  growth inhibition: -2%
[3]; at 11.0 µM
  growth inhibition: -1%
[3]; at 33.0 µM
  growth inhibition: -4%
[3]; at 100.0 µM
  growth inhibition: 10%
[4]; at 1.2 µM
  growth inhibition: -2%
[4]; at 3.7 µM
  growth inhibition: -8%
[4]; [17]
  growth inhibition: -127%
[4]; at 11.0 µM
  growth inhibition: 6%
[4]; at 33.0 µM
  growth inhibition: 11%
[4]; [18]
  growth inhibition: 70% (active)
[4]; at 50.0 µM
  growth inhibition: 88.2% (active)
[4]; at 100.0 µM
  growth inhibition: 62%
[5]; at 1.2 µM
  growth inhibition: 2%
[5]; at 3.7 µM
  growth inhibition: 2%
[5]; [17]
  growth inhibition: -35%
[5]; at 11.0 µM
  growth inhibition: 9%
[5]; at 33.0 µM
  growth inhibition: 3%
[5]; [18]
  growth inhibition: 82% (active)
[5]; at 50.0 µM
  growth inhibition: 89.3% (active)
[5]; at 100.0 µM
  growth inhibition: 18%
[6]; at 1.2 µM
  growth inhibition: 3%
[6]; at 3.7 µM
  growth inhibition: 8%
[6]; at 11.0 µM
  growth inhibition: 10%
[6]; at 33.0 µM
  growth inhibition: 11%
[6]; at 100.0 µM
  growth inhibition: 33%
[7]; [17]
  growth inhibition: -47%
[7]; [18]
  growth inhibition: 60%
[7]; at 50.0 µM
  growth inhibition: 73.2% (active)
[8]; at 1.2 µM
  growth inhibition: 2%
[8]; at 3.7 µM
  growth inhibition: 7%
[8]; at 11.0 µM
  growth inhibition: 8%
[8]; at 33.0 µM
  growth inhibition: 8%
[8]; at 100.0 µM
  growth inhibition: 16%
[9]; [17]
  growth inhibition: -45%
[9]; [18]
  growth inhibition: 6%
[9]; at 50.0 µM
  growth inhibition: 59.5%
[10]; at 1.2 µM
  growth inhibition: -10%
[10]; at 3.7 µM
  growth inhibition: -5%
[10]; [17]
  growth inhibition: -54%
[10]; at 11.0 µM
  growth inhibition: -5%
[10]; at 33.0 µM
  growth inhibition: -7%
[10]; [18]
  growth inhibition: 77% (active)
[10]; at 50.0 µM
  growth inhibition: 83.4% (active)
[10]; at 100.0 µM
  growth inhibition: 31%
[11]; at 1.2 µM
  growth inhibition: -2%
[11]; at 3.7 µM
  growth inhibition: 0%
[11]; at 11.0 µM
  growth inhibition: -1%
[11]; at 33.0 µM
  growth inhibition: 0%
[11]; at 100.0 µM
  growth inhibition: 7%
[12]; at 1.2 µM
  growth inhibition: 6%
[12]; at 3.7 µM
  growth inhibition: -6%
[12]; at 11.0 µM
  growth inhibition: -3%
[12]; at 33.0 µM
  growth inhibition: -6%
[12]; at 100.0 µM
  growth inhibition: 17%
[13]; at 1.2 µM
  growth inhibition: -1%
[13]; at 3.7 µM
  growth inhibition: -3%
[13]; at 11.0 µM
  growth inhibition: -3%
[13]; at 33.0 µM
  growth inhibition: -2%
[13]; at 100.0 µM
  growth inhibition: 44%
[14]; [17]
  growth inhibition: -108%
[14]; [18]
  growth inhibition: 76% (active)
[14]; at 50.0 µM
  growth inhibition: 89.6% (active)
[15]; at 1.2 µM
  growth inhibition: 0%
[15]; at 3.7 µM
  growth inhibition: 1%
[15]; at 11.0 µM
  growth inhibition: 5%
[15]; at 33.0 µM
  growth inhibition: 6%
[15]; at 100.0 µM
  growth inhibition: 39%

## COc1cc(C2SCC(=O)N2c2ccc(-c3ccc(-n4c(-c5ccccc5)nc5ccccc5c4=O)cc3)cc2)cc(OC)c1OC (stereo not drawn)
[16]; at 1.2 µM
  growth inhibition: -3%
[16]; at 3.7 µM
  growth inhibition: -1%
[16]; at 11.0 µM
  growth inhibition: 1%
[16]; at 33.0 µM
  growth inhibition: 1%
[16]; at 100.0 µM
  growth inhibition: -5%
[3]; at 1.2 µM
  growth inhibition: -1%
[3]; at 3.7 µM
  growth inhibition: 0%
[3]; at 11.0 µM
  growth inhibition: -2%
[3]; at 33.0 µM
  growth inhibition: -3%
[3]; at 100.0 µM
  growth inhibition: -7%
[4]; at 1.2 µM
  growth inhibition: -2%
[4]; at 3.7 µM
  growth inhibition: 2%
[4]; [17]
  growth inhibition: -1%
[4]; at 11.0 µM
  growth inhibition: 1%
[4]; at 33.0 µM
  growth inhibition: 3%
[4]; [18]
  growth inhibition: 13%
[4]; at 50.0 µM
  growth inhibition: 25.9%
[4]; at 100.0 µM
  growth inhibition: 1%
[5]; at 1.2 µM
  growth inhibition: 0%
[5]; at 3.7 µM
  growth inhibition: 0%
[5]; [17]
  growth inhibition: 2%
[5]; at 11.0 µM
  growth inhibition: 2%
[5]; at 33.0 µM
  growth inhibition: 4%
[5]; [18]
  growth inhibition: 3%
[5]; at 50.0 µM
  growth inhibition: 19.6%
[5]; at 100.0 µM
  growth inhibition: -2%
[6]; at 1.2 µM
  growth inhibition: 0%
[6]; at 3.7 µM
  growth inhibition: 0%
[6]; at 11.0 µM
  growth inhibition: 4%
[6]; at 33.0 µM
  growth inhibition: 6%
[6]; at 100.0 µM
  growth inhibition: 4%
[7]; [17]
  growth inhibition: 8%
[7]; [18]
  growth inhibition: 7%
[7]; at 50.0 µM
  growth inhibition: 21.6%
[8]; at 1.2 µM
  growth inhibition: 5%
[8]; at 3.7 µM
  growth inhibition: 7%
[8]; at 11.0 µM
  growth inhibition: 9%
[8]; at 33.0 µM
  growth inhibition: 10%
[8]; at 100.0 µM
  growth inhibition: -2%
[9]; [17]
  growth inhibition: 32%
[9]; [18]
  growth inhibition: 13%
[9]; at 50.0 µM
  growth inhibition: 52.4%
[10]; at 1.2 µM
  growth inhibition: -1%
[10]; at 3.7 µM
  growth inhibition: 4%
[10]; [17]
  growth inhibition: 6%
[10]; at 11.0 µM
  growth inhibition: 17%
[10]; at 33.0 µM
  growth inhibition: 27%
[10]; [18]
  growth inhibition: 73% (active)
[10]; at 50.0 µM
  growth inhibition: 71.7% (active)
[10]; at 100.0 µM
  growth inhibition: 41%
[11]; at 1.2 µM
  growth inhibition: -1%
[11]; at 3.7 µM
  growth inhibition: -2%
[11]; at 11.0 µM
  growth inhibition: -2%
[11]; at 33.0 µM
  growth inhibition: -3%
[11]; at 100.0 µM
  growth inhibition: -8%
[12]; at 1.2 µM
  growth inhibition: -1%
[12]; at 3.7 µM
  growth inhibition: 0%
[12]; at 11.0 µM
  growth inhibition: 1%
[12]; at 33.0 µM
  growth inhibition: -1%
[12]; at 100.0 µM
  growth inhibition: -3%

From PubChem BioAssay (NCI)
